Data: PubChem BioAssay (NCATS)
Records with an inconclusive call do not appear. Activity calls are given as the source filed them. Calls come from the whole dose curve; as a rule, active = well fitted cell-killing curve with a large enough effect; inconclusive = small, poorly fitted or top-dose-only effect, or effect the other way; inactive = no such curve, though single readings can be large or run the other way.

Test: Quantitative High-Throughput drug screen in 47 multiple myeloma cell lines against the NCATS MIPE library collection: U266_ATCC cell viability assay (AID 1919864); note: nearly all actives have a fitted effect of over 35% in size
Conditions: U266 myeloma viability, CellTiter-Glo ATP luminescence, 48 h; series mostly up to 45.8 µM
Description: PI: Beverly A. Mock Ph.D.
Laboratory of Cancer Biology and Genetics,
Center for Cancer Research, National Cancer Institute,
National Institute of Health, Bethesda, Maryland
Drug resistance and disease progression are common in multiple myeloma (MM) patients, underscoring the need for new therapeutic combinations. […] We hypothesized that effective combinations would reduce MYC expression and enhance p16 activity. […] These preclinical data identify potentially useful drug combinations for evaluation in drug-resistant MM and reveal potential mechanisms of combined drug sensitivity.
Described herein is the primary MIPE qHTS used to cherrypick compounds. Validated compounds were then further tested for potential synergistic activiy.
[1] Peat TJ, Gaikwad SM, Dubois W, Gyabaah-Kessie N, Zhang S, Gorjifard S, Phyo Z, Andres M, Hughitt VK, Simpson RM, Miller MA, Girvin AT, Taylor A, Williams D, D'Antonio N, Zhang Y, Rajagopalan A, Flietner E, Wilson K, Zhang X, Shinn P, Klumpp-Thomas C, McKnight C, Itkin Z, Chen L, Kazandijian D, Zhang J, Michalowski AM, Simmons JK, Keats J, Thomas CJ, Mock BA. Drug combinations identified by high-throughput screening promote cell cycle transition and upregulate Smad pathways in myeloma. Cancer Lett. 2023 Aug 1;568:216284. doi: 10.1016/j.canlet.2023.216284. Epub 2023 Jun 24. PMID: 37356470; PMCID: PMC10408729.
SEQUENCE No. (e.g., 1, 2, 3, etc.); […] (e.g., Cells, Incubation, Reagent, etc.); VALUE and DESCRIPTION.
1; Cells; 5 uL; white, solid bottom 1536-well Greiner assay plate.
2; Compounds; 23 nL; Kalypsis pin tool (Wako USA) equipped with a 1536-well pin head to transfer to the assay plates.
3; Incubation; 48 hours; 37C incubation.
4; Reagent;5uL; CellTiter Glo (Promega).
5; Detector; 425V; Luminescence; Viewlux PerkinElmer.
NOTES (numbers refer to Sequence numbers above)
1. The cell-based screening methods employed in this study were like those previously published. Briefly, the corresponding myeloma cell lines were screened in 1,536-well plates with 500 cells, 5-uL per well for inhibition of cell viability (assessed by measuring ATP levels with CellTiterGlo).
2. NCATS MIPE 4.0 library of approved and investigational drugs were added using the Kalypsis pin tool. Wells treated with DMSO only for 100% viability and media only for 0% viability were used as controls.
3. The assay plates were covered and incubated for 48 hours in a 37C, 5% CO2 incubator with controlled humidity.
4. After 48 hours, CellTilter-GloTM luminescent substrate mix (Promega) reagent was added to the assay plate and plates we incubated for 5 min at room temperature.
5. Signal was measured as median relative luminescence units on a ViewLux (PerkinElmer) multiplate reader.
[1] Heske CM, Davis MI, Baumgart JT, Wilson K, Gormally MV, Chen L, Zhang X, Ceribelli M, Duveau DY, Guha R, Ferrer M, Arnaldez FI, Ji J, Tran HL, Zhang Y, Mendoza A, Helman LJ, Thomas CJ. Matrix Screen Identifies Synergistic Combination of PARP Inhibitors and Nicotinamide Phosphoribosyltransferase (NAMPT) Inhibitors in Ewing Sarcoma. Clin Cancer Res. 2017 Dec 1;23(23):7301-7311. doi: 10.1158/1078-0432.CCR-17-1121. Epub 2017 Sep 12. PMID: 28899971; PMCID: PMC6636827.
Potency is the fitted concentration of half-maximal effect.

Row | SMILES | Potency
1 | COc1ccc(F)c(F)c1C(=O)c1cnc(NC2CCN(S(C)(=O)=O)CC2)nc1N | 2.64 µM (active)
2 | CCCCOc1c(C(=O)c2c(F)cc(C)cc2F)cnc2n[nH]cc12 | 13.2 µM (active)
3 | Cc1ccc(C(=O)Nc2ccc(CN3CCN(C)CC3)c(C(F)(F)F)c2)cc1C#Cc1cnc2cccnn12 | 14.8 µM (active)
4 | CC[C@@]1(O)C(=O)OCc2c1cc1n(c2=O)Cc2cc3cc(O)ccc3nc2-1 | 2.96 µM (active)
5 | CCC1=C[C@@H]2CN(C1)Cc1c([nH]c3ccccc13)[C@@](C(=O)OC)(c1cc3c(cc1OC)N(C)[C@@H]1[C@@](O)(C(=O)OC)[C@H](OC(C)=O)[C@]4(CC)C=CCN5CC[C@]31[C@@H]54)C2 | 14.8 µM (active)
6 | C#Cc1cccc(Nc2ncnc3cc(OC)c(OCCCCCCC(=O)NO)cc23)c1 | 0.105 µM (active)
7 | O=C(Cc1ccc(-c2ccc(OCCN3CCOCC3)cc2)cn1)NCc1ccccc1 | 0.0935 µM (active)
8 | Nc1ccc(S(=O)(=O)Nc2ncccn2)cc1 | inactive
9 | Cc1cc(C(=O)N2CCN(c3cccc(Cl)c3)CC2)n(-c2ccccc2)n1 | 20.9 µM (active)
10 | CC(C)C[C@H](NC(=O)CNC(=O)c1cc(Cl)ccc1Cl)B(O)O | 0.0833 µM (active)
11 | Nc1ncnc2c1c(-c1cccc(OCc3ccccc3)c1)cn2C1CC(CN2CCCC2)C1 (stereo not given) | 16.6 µM (active)
12 | COC(=O)C1=C(C)NC(C)=C(C(=O)OCCN2CCN(C(c3ccccc3)c3ccccc3)CC2)C1c1cccc([N+](=O)[O-])c1 (stereo not given) | inactive
13 | Cn1cncc1[C@@](N)(c1ccc(Cl)cc1)c1ccc2c(c1)c(-c1cccc(Cl)c1)cc(=O)n2C | 23.5 µM (active)
14 | N#Cc1c(O)c2c(-c3ccc(-c4ccccc4O)cc3)csc2[nH]c1=O | inactive
15 | Cc1ccc(C(N)=O)cc1Nc1nccc(-c2cn(C(C)C)c3cnccc23)n1 | 8.33 µM (active)
16 | Cn1c(CNc2ccc(C(=N)N)cc2)nc2cc(C(=O)N(CCC(=O)O)c3ccccn3)ccc21 | inactive
17 | CNC(=O)c1c(F)cccc1Nc1nc(Nc2cc3c(cc2OC)CCN3C(=O)CN(C)C)nc2[nH]ccc12 | 3.32 µM (active)
18 | c1ccc2c(CCNc3ccc(Nc4ccncc4)cc3)c[nH]c2c1 | 20.9 µM (active)
19 | Nc1ccc(C(=O)c2cc3c(ccc4ccccc43)[nH]2)cc1 | 14.8 µM (active)
20 | CNC(=O)c1nn(C)c2c1C(C)(C)Cc1cnc(Nc3ccc(N4CCN(C)CC4)cc3)nc1-2 | 0.935 µM (active)

Row | SMILES | Potency
21 | CC(C)c1ccccc1Cc1cc(C(=O)Nc2ccc(S(=O)(=O)c3ccccc3C(C)(C)C)cc2)c(O)c(O)c1O | 13.2 µM (active)
22 | Cc1cc(CN2CCN(c3c(Br)cnc4nc(-c5ccc(N6CCN(C)CC6)cc5)[nH]c34)CC2)no1 | 16.6 µM (active)
23 | Nc1ccn([C@@H]2O[C@H](CO)[C@H](O)C2(F)F)c(=O)n1 | 14.8 µM (active)
24 | CC1COC2(CCN(c3nc(=O)c4cc(C(F)(F)F)cc([N+](=O)[O-])c4s3)CC2)O1 (stereo not given) | inactive
25 | CC(C)Nc1cc(C(F)(F)F)cc2nc(NC(=O)c3cccnc3)nn12 | 7.43 µM (active)
26 | O=C(O)c1ccc2c(c1)nc(Nc1cccc(Cl)c1)c1ccncc12 | 5.26 µM (active)
27 | N#CCNC(=O)c1ccc(-c2ccnc(Nc3ccc(N4CCOCC4)cc3)n2)cc1 | 18.7 µM (active)
28 | CCC[C@H](NC(=O)C(C#N)=Cc1cccc(Br)n1)c1ccccc1 | 5.9 µM (active)
29 | Cc1[nH]c2ccccc2c1CCNCc1ccc(C=CC(=O)NO)cc1 | 0.132 µM (active)
30 | COc1cc2ncnc(Nc3ccc(F)c(Cl)c3)c2cc1NC(=O)C=CCN1CCCCC1 | 1.18 µM (active)
31 | CCN(CC)CCCCNc1ncc2cc(-c3cc(OC)cc(OC)c3)c(NC(=O)NC(C)(C)C)nc2n1 | 18.7 µM (active)
32 | Cc1c(Cn2c(C)nc3c(C(=O)O)cc(N4CCOCC4)cc32)cccc1C(F)(F)F | inactive
33 | CCN1CCN(Cc2ccc(-c3cc4c(N[C@H](C)c5ccccc5)ncnc4[nH]3)cc2)CC1 | 0.166 µM (active)
34 | Nc1ccccc1NC(=O)c1ccc(CNc2nccc(-c3cccnc3)n2)cc1 | 1.66 µM (active)
35 | CN(C1CCc2c(c3ccccc3n2CC(=O)O)C1)S(=O)(=O)c1ccc(F)cc1 (stereo not given) | 18.7 µM (active)
36 | O=C(c1ccc(Nc2nccc(-c3cc4ccccc4s3)n2)cc1)N1CCC(N2CCCC2)CC1 | 14.8 µM (active)
37 | CC[C@@H]1C(=O)N(C)c2cnc(Nc3ccc(C(=O)NC4CCC(N5CCN(CC6CC6)CC5)CC4)cc3OC)nc2N1C(C)C (stereo not given in full) | 5.9 µM (active)
38 | CC(C)(C)c1cnc(CSc2cnc(NC(=O)C3CCNCC3)s2)o1 | 0.118 µM (active)
39 | Cc1cn2c(-c3cn[nH]c3)cnc2c(Nc2ccc(C(=O)N3CCNCC3)cc2F)n1 | 13.2 µM (active)
40 | O=c1c2ccccc2nc2n1CCc1c-2[nH]c2ccccc12 | inactive
